Experimental data from PubChem BioAssay (NCI).
About 83,000 compounds went through this panel and 20% of them were active in at least one assay; those are over-represented in the sample as a whole.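 48-hour exposure, single concentration, 96-well plates; percent growth endpoint where 0 means no net growth. Active: below 10.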 Activity calls are given as the source filed them.

Columns and labels:
Test in all cases: NCI-60 one-dose screen, 48 h (100 = growth as untreated, 0 = no growth, -100 = all killed)
Details in all cases: 10 µM unless noted
SK-MEL-2 melanoma = test system: SK-MEL-2 melanoma
EKVX NSCLC = test system: EKVX NSCLC
SN12C renal = test system: SN12C renal
UO-31 renal = test system: UO-31 renal
TK-10 renal = test system: TK-10 renal
ACHN renal = test system: ACHN renal
CAKI-1 renal = test system: CAKI-1 renal
A498 renal = test system: A498 renal
CCRF-CEM leukemia = test system: CCRF-CEM leukemia
MOLT-4 leukemia = test system: MOLT-4 leukemia
SR leukemia = test system: SR leukemia
RPMI-8226 leukemia = test system: RPMI-8226 leukemia
OVCAR-8 ovarian = test system: OVCAR-8 ovarian
OVCAR-5 ovarian = test system: OVCAR-5 ovarian
OVCAR-4 ovarian = test system: OVCAR-4 ovarian
SK-OV-3 ovarian = test system: SK-OV-3 ovarian
IGROV1 ovarian = test system: IGROV1 ovarian
OVCAR-3 ovarian = test system: OVCAR-3 ovarian
HS 578T breast = test system: HS 578T breast
NCI/ADR-RES ovarian = test system: NCI/ADR-RES ovarian

Measured: growth

C[C@]12C[C@H]1CC[C@]1(C)[C@@H]2CC[C@@]23C[C@H](CC[C@H]21)[C@@](O)(CO)C3
inactive: SK-MEL-2 melanoma 104% | EKVX NSCLC 74.8% | SN12C renal 92% | UO-31 renal 84% | TK-10 renal 100% | ACHN renal 107% | CAKI-1 renal 85.9% | A498 renal 92.9% | CCRF-CEM leukemia 86.4% | MOLT-4 leukemia 96% | SR leukemia 63.3% | RPMI-8226 leukemia 95% | OVCAR-8 ovarian 102% | OVCAR-5 ovarian 92.9% | OVCAR-4 ovarian 110% | SK-OV-3 ovarian 113% | IGROV1 ovarian 104% | OVCAR-3 ovarian 111% | HS 578T breast 99.6% | NCI/ADR-RES ovarian 97.7%

O=C1c2cccnc2C(=O)c2nc3cc(N4CCN(C5CC5)CC4)ccc3nc21
inactive: EKVX NSCLC 27.4% | CCRF-CEM leukemia 26.2% | MOLT-4 leukemia 26.2% | RPMI-8226 leukemia 25.3% | NCI/ADR-RES ovarian 20.1%
active: SK-MEL-2 melanoma -16.3% | SN12C renal -94.7% | UO-31 renal -100% | TK-10 renal 0.122% | ACHN renal -35.1% | CAKI-1 renal -5.27% | A498 renal -88.1% | SR leukemia -10% | OVCAR-8 ovarian -15.2% | OVCAR-5 ovarian -82.3% | OVCAR-4 ovarian -87.8% | SK-OV-3 ovarian -78.6% | IGROV1 ovarian -13.8% | OVCAR-3 ovarian -1.56% | HS 578T breast -36.5%

COc1cc(C2CC(c3cccc(Nc4ccncc4)c3)=NN2c2cc(Cl)cc(Cl)c2)cc(OC)c1OC (stereo not given)
inactive: SK-MEL-2 melanoma 71.4% | EKVX NSCLC 65.8% | UO-31 renal 28.4% | TK-10 renal 34% | A498 renal 84% | OVCAR-5 ovarian 65.1% | SK-OV-3 ovarian 76.2% | NCI/ADR-RES ovarian 51.4%
active: SN12C renal 9.72% | ACHN renal -66.5% | CAKI-1 renal 8.57% | CCRF-CEM leukemia -17.5% | MOLT-4 leukemia -22.7% | SR leukemia 0.528% | RPMI-8226 leukemia -13.7% | OVCAR-8 ovarian -8.55% | OVCAR-4 ovarian 6.43% | IGROV1 ovarian -2.86% | OVCAR-3 ovarian 3.71% | HS 578T breast 0.285%

O=S(=O)(NCCCNc1nccc(-c2c(-c3ccccc3)nc3occn23)n1)c1ccc(Cl)cc1
inactive: SK-MEL-2 melanoma 88.3% | EKVX NSCLC 89.1% | SN12C renal 68.2% | UO-31 renal 44.4% | TK-10 renal 102% | ACHN renal 58.3% | CAKI-1 renal 62% | A498 renal 83.1% | CCRF-CEM leukemia 75.5% | MOLT-4 leukemia 68.1% | SR leukemia 60.9% | RPMI-8226 leukemia 71.2% | OVCAR-8 ovarian 74.4% | OVCAR-5 ovarian 127% | OVCAR-4 ovarian 103% | SK-OV-3 ovarian 83% | IGROV1 ovarian 75.7% | OVCAR-3 ovarian 104% | HS 578T breast 96.7% | NCI/ADR-RES ovarian 87.8%

CN1CCN(c2ccc3nc(-c4cc(C(C)(C)C)c(O)c(C(C)(C)C)c4)[nH]c3c2)CC1
inactive: SK-MEL-2 melanoma 82.5% | EKVX NSCLC 86.4% | SN12C renal 88.2% | UO-31 renal 61.3% | TK-10 renal 90.5% | ACHN renal 87.3% | CAKI-1 renal 68.6% | A498 renal 90.5% | CCRF-CEM leukemia 14.5% | MOLT-4 leukemia 39.6% | OVCAR-8 ovarian 94.1% | OVCAR-5 ovarian 91.6% | OVCAR-4 ovarian 75.9% | SK-OV-3 ovarian 83.9% | IGROV1 ovarian 88% | OVCAR-3 ovarian 74.4% | HS 578T breast 71.9% | NCI/ADR-RES ovarian 86.8%
active: SR leukemia -14.5% | RPMI-8226 leukemia -24.2%

CC(C)(C)CC(C)(C)Nc1c(-c2ccc(C(F)(F)F)cc2)nc2cnccn12
inactive: SK-MEL-2 melanoma 91% | EKVX NSCLC 79.4% | SN12C renal 86.1% | UO-31 renal 64.1% | TK-10 renal 102% | ACHN renal 87% | CAKI-1 renal 75.4% | A498 renal 83.8% | CCRF-CEM leukemia 85.8% | MOLT-4 leukemia 68.5% | SR leukemia 59.8% | RPMI-8226 leukemia 62.9% | OVCAR-8 ovarian 89.2% | OVCAR-5 ovarian 102% | OVCAR-4 ovarian 79.4% | SK-OV-3 ovarian 82.7% | IGROV1 ovarian 67.4% | OVCAR-3 ovarian 84.8% | HS 578T breast 102% | NCI/ADR-RES ovarian 81.9%

Nc1nc(N)nc(NCc2ccccc2)n1
inactive: SK-MEL-2 melanoma 112% | EKVX NSCLC 99.3% | SN12C renal 98.4% | UO-31 renal 91.1% | TK-10 renal 95.8% | ACHN renal 106% | CAKI-1 renal 99.7% | A498 renal 105% | CCRF-CEM leukemia 109% | MOLT-4 leukemia 95.4% | SR leukemia 89% | RPMI-8226 leukemia 107% | OVCAR-8 ovarian 117% | OVCAR-5 ovarian 103% | OVCAR-4 ovarian 128% | SK-OV-3 ovarian 115% | IGROV1 ovarian 109% | OVCAR-3 ovarian 105% | HS 578T breast 120% | NCI/ADR-RES ovarian 100%

CCC(C)C(N)C(=O)NNc1n[nH]c(=S)n1N (stereo not given)
inactive: SK-MEL-2 melanoma 102% | EKVX NSCLC 95.5% | SN12C renal 99.2% | UO-31 renal 85.3% | TK-10 renal 104% | ACHN renal 101% | CAKI-1 renal 91% | A498 renal 93.8% | CCRF-CEM leukemia 99.7% | MOLT-4 leukemia 101% | SR leukemia 99.7% | RPMI-8226 leukemia 99.9% | OVCAR-8 ovarian 97.8% | OVCAR-5 ovarian 99.2% | OVCAR-4 ovarian 102% | SK-OV-3 ovarian 99.3% | IGROV1 ovarian 105% | OVCAR-3 ovarian 107% | HS 578T breast 91.6% | NCI/ADR-RES ovarian 102%
